Source: PubChem (several laboratories)
Most compounds without a hit are left out; they make up all but 1.9% or so of the library.
FAK blocker: blocks human focal adhesion kinase activity | hit rate 0.84% among 97,000 | inhibition, %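 (tested at 7 µM)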 | Q05397 | biochemical FAK kinase activity assay
GALR2 ag: agonists of human galanin receptor 2 (GALR2); O43603; GALR2-expressing cells, agonist activation read-out; activation, % (no concentration beside the values); hit rate 0.48% among 140,000; AID 803; in the data active = activation above about 5%, passing the limit was not always enough
Target sequence (O43603 whole entry, looked up): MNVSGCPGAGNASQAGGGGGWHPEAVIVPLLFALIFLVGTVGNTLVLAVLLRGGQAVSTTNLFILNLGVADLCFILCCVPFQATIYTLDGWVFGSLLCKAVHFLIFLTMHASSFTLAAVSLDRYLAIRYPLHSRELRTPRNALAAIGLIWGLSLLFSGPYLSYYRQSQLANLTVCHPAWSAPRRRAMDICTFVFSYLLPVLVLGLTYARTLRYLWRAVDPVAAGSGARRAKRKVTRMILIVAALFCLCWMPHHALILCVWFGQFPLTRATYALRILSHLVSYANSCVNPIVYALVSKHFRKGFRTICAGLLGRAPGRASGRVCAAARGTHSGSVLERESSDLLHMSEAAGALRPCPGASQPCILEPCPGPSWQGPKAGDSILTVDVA
S1P2 ag: S1P2 (human) receptor agonism; S1P2-expressing cell line, agonist reporter read-out; activation, % at 4.5 µM; hit rate 0.46% among 97,000; AID 729; in the data active = activation above about 16%
GALR2 blocker: GALR2 (human) receptor antagonism. O43603. GALR2-expressing cells, antagonist mode. inhibition, % at 4 µM. hit rate 0.39% among 140,000; in the data active = inhibition above about 27%;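 also: cells stimulated with galanin 1-16 at roughly its EC80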
sdo1 growth: restores growth of sdo1-depleted yeast | S. cerevisiae sdo1-depleted JHY4D growth rescue, OD600 30 h; hits give high values; pdr5 snq2 efflux-pump mutant strain | z-score at 10 µM | hit rate 0.21% among 140,000;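 active = z-score above 3 at both the 24 hr and the 30 hr optical density reads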
S1P2 blocker: blocks the human S1P2 receptor; O95136; cell-based S1P2 antagonist assay, inhibition at 5 uM; inhibition, % at 5 µM; hit rate 0.21% among 97,000; in the data active = inhibition above about 45%;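 also: CRE beta-lactamase reporter cells expressing human S1P2 stimulated with S1P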
FAK inh confirm: FAK (human) inhibition confirmed; hit rate 28% among 750; inhibition, % at 7 µM; FAK kinase biochemical inhibition assay; shares compounds with FAK blocker
Numbers stand for hits; - = inactive; . = not tested or not shown. Rule as the data show it, unless noted: active = inhibition above about 19%; inactive = the rest.

SMILES | FAK blocker | GALR2 ag | S1P2 ag | GALR2 blocker | sdo1 growth | S1P2 blocker | FAK inh confirm
Cc1sc2nc3ccc(NCc4ccco4)nn3c(=O)c2c1C | - | - | - | - | - | - | .
N=c1oc2ccc3ccccc3c2cc1-c1nnc2n1CCCCC2 | - | - | - | - | - | - | .
CCOC(=O)c1cnc2c(-c3ccccc3)cnn2c1N | 29 | - | - | - | - | - | -
O=c1c2c3c(sc2n(CCN2CCCC2)c(=O)n1Cc1ccco1)CCCCC3 | . | - | . | - | - | . | .
O=C(CCCCCN1C(=O)c2ccccc2C1=O)Nc1ccc2c(c1)OCCO2 | - | - | - | - | - | - | .
O=C(Cn1c(=O)n(Cc2ccco2)c(=O)c2c3c(sc21)CCCCC3)Nc1ccccc1 | 32.0 | - | - | - | - | - | -
Cc1nc2c(ccc3nc(NC(=O)c4ccc5c(c4)OCCO5)sc32)s1 | 24.3 | - | - | - | - | - | -
CCOC(=O)c1sc(NC(=O)CSc2nnnn2-c2ccccc2)nc1C | - | - | - | - | - | - | .
O=C(NCCO)c1cccc(Nc2nc(-c3ccccc3)c3cc(Cl)ccc3n2)c1 | 33 | - | - | - | - | - | -
COc1ccc(-c2nc(-c3ccccc3)c(-c3cccs3)[nH]2)cc1OC | 24 | - | - | - | - | - | -
CC(=O)c1ccc(NC(=O)c2ccc3nc(-c4ccco4)c(-c4ccco4)nc3c2)cc1 | 84 | - | - | - | - | - | 30
CCC(NC(=O)Nc1ccc(O)cc1)(C(F)(F)F)C(F)(F)F | 20 | - | - | - | - | - | -
Cc1ccc(Cn2c(=N)c(C(=O)NCc3ccco3)cc3c(=O)n4ccccc4nc32)cc1 | 39.9 | 6.8 | 24.2 | - | - | - | -
C/C(=N\NC(=O)c1[nH]c2c([N+](=O)[O-])cc(C)cc2c1-c1ccccc1)c1cccnc1 | 20 | - | - | - | - | - | -
Cc1c(N2C(=O)c3ccc4c5c(ccc(c35)C2=O)CC4)c(=O)n(-c2ccccc2)n1C | 70 | - | - | - | - | - | 41
O=C(Cn1c(=O)oc2cc(S(=O)(=O)N3CCCC3)ccc21)Nc1cccc(C(F)(F)F)c1 | 25.6 | - | - | - | - | - | -
C=CCN(CC=C)C(=O)c1cc2ccccc2c(=O)o1 | . | - | . | - | - | . | .
O=S(=O)(c1ccc(Oc2ccc(-c3nnco3)cc2)nc1)N1CCC(Cc2ccccc2)CC1 | 19 | - | - | - | - | - | -
O=C(Nc1cccc(NC(=O)c2ccc(Br)o2)n1)c1ccc(Br)o1 | 26.0 | - | - | - | - | - | -
CCOC(=O)/C=c1\s/c(=C\c2ccc(C(F)(F)F)cc2)c(=O)n1CC(=O)NCc1ccco1 | . | - | . | - | - | . | .
CC(C)CCn1cnc2c(c1=O)c1nc3ccccc3nc1n2Cc1ccc2c(c1)OCO2 | - | - | - | - | - | - | .
CC(CCc1ccccc1)NC(=O)CSc1nnnn1C (stereo not given) | - | - | - | - | - | - | .
COc1ccc(/C=C2\SC(N3CCc4ccccc4C3)=NC2=O)cc1OC | . | - | . | - | - | . | .
CCOC(=O)Nc1ccc(S(=O)(=O)Nc2cc(C)on2)cc1 | - | - | - | - | - | - | .
O=C1Nc2ccc(S(=O)(=O)NCc3ccco3)c3cccc1c23 | 19 | - | - | - | . | - | -
SMILES | FAK blocker | GALR2 ag | S1P2 ag | GALR2 blocker | sdo1 growth | S1P2 blocker | FAK inh confirm
COC(=O)c1[nH]nc(C(=O)OC(C)(C)C)c1-c1ccccc1 | . | - | . | - | - | . | .
Cc1cc(NC(=O)CSc2c3c(nc4ccccc24)CCC3)no1 | 26.8 | - | - | - | - | - | -
CCN1CCCC1CNc1ncnc2c1[nH]c1ccc(Cl)cc12 (stereo not given) | 21 | - | - | - | - | - | -
N#Cc1cc2c(N)c(C(=O)Nc3ccccc3)sc2nc1N | - | - | - | - | - | - | .
Cc1ccc(N2CC(C(=O)Nc3ccc4c(c3)OCO4)CC2=O)cc1 (stereo not given) | 40.5 | - | - | - | - | - | -
CC(=O)NC1C(=O)N(C)c2ccc(Br)cc21 (stereo not given) | - | - | - | - | - | - | .
CC(=O)Oc1ccc(/C=N/NC(=S)Nc2ccccc2)cc1 | . | - | . | - | - | . | .
O=C(Cn1c(=O)n(Cc2ccco2)c(=O)c2c3c(sc21)CCCCC3)c1ccccc1 | 30.4 | - | - | - | - | - | -
Nc1[nH]nc2nc(N3CCOCC3)nc(-c3ccccc3)c12 | 23.5 | - | - | - | - | - | -
CC(=O)Nc1cc(OC(C)=O)c2nonc2c1OC(C)=O | 57.3 | - | - | 95.7 | . | 98.2 | -
O=C(CSc1ncc(-c2ccc(F)cc2)[nH]1)N1CCCCC1 | - | - | - | - | - | - | .
COc1cccc(/C=N/NC(=O)CCc2ccccc2)c1 | - | - | - | - | - | - | .
O=[N+]([O-])c1ccc(N/N=C\c2cccn2-c2ccccc2)nc1 | 30 | - | - | - | - | - | -
CN1c2ccccc2C(C)(C)C12C=Nc1c(cc(N3CCOCC3)c3ccccc13)O2 (stereo not given) | 39.9 | - | - | - | - | - | -
CCOc1cc(/C=C2/NC(=S)NC2=O)ccc1OCc1ccc([N+](=O)[O-])cc1 | 41 | - | - | - | - | - | 22
COc1ccc(NC(=S)N2CCc3ccccc3C2)cc1 | . | - | . | - | - | . | .
O=c1cc(-c2ccco2)oc2c1ccc1ccccc12 | 26 | - | - | - | - | - | 22
Cc1ccc(-c2onc3ccc(C=O)cc23)cc1 | 22.4 | - | - | - | - | - | 29.6
CCC(=O)Nc1ccc(NC(=O)c2cccc(OC)c2)nc1 | - | - | - | - | - | - | .
COc1ccc2nc(C)cc(SCC(=O)N/N=C/c3cccc4ccccc34)c2c1 | 32 | - | - | - | - | - | 23
Cc1cccc(OCCn2c(S(=O)(=O)O)nc3ccccc32)c1 | - | - | - | - | - | - | .
N=c1c(C(=O)NC2CCCC2)cc2c(=O)n3ccccc3nc2n1CCN1CCOCC1 | - | - | - | - | - | - | .
Cc1oc(-c2ccccc2)cc1C(=O)Nc1cccc2ccccc12 | 26 | - | - | - | - | - | 25
O=C(NCc1ccccc1)c1ccc2nc(-c3ccco3)c(-c3ccco3)nc2c1 | 45 | - | - | - | - | - | -
O=C(N/N=C/c1ccc(N2CCCCC2)o1)C(O)(c1ccccc1)c1ccccc1 | . | - | . | - | - | . | .
SMILES | FAK blocker | GALR2 ag | S1P2 ag | GALR2 blocker | sdo1 growth | S1P2 blocker | FAK inh confirm
COc1ccc(-n2c(C)cc(/C=N/Nc3nc(N4CCOCC4)nc(N4CCOCC4)n3)c2C)cc1 | . | - | . | - | - | . | .
O=C(Nc1ccc(-n2nncc2-c2ccco2)cc1)c1cccc(F)c1 | - | - | - | - | - | - | .
O=C(N/N=C/c1ccc(F)cc1)c1cc(-c2ccco2)nc2ccccc12 | 72 | - | - | - | - | - | 45
O=C(NCc1ccco1)c1cccn2c(=O)c3cc4ccccc4cc3nc12 | 36.8 | - | - | - | - | - | -
COc1ccc2nc(C)cc(SCC(=O)O)c2c1 | - | - | - | - | - | - | .
CCC(=O)Nc1ccc(S(=O)(=O)Nc2cc(C)on2)cc1 | 34 | - | - | - | - | - | -
